Measured values: PubChem BioAssay (NCATS)
Inconclusive results are not listed. Unless noted, calls follow the shape of the dose curve; as a rule, active = well fitted curve in either direction with a large enough effect (not every such curve was filed as active); inconclusive = small, poorly fitted or top-dose-only effect, or another doubt; inactive = flat fitted curve, though single readings scatter.

Assays:
[1] = AP1 Signaling Pathway (AID 357); settings: ME-180 AP-1-bla reporter, EGF-induced, beta-lactamase ratio, 5 h; at 17.2 µM (top of the series) unless noted;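 also: ME-180 reporter cells stimulated with EGF at its EC50 level; % is scaled to controls: 0 for no effect and ±100 for the full control effect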
Outline: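 First, ME-180 AP-1-bla cells were cultured overnight at 37 °C in low-serum Opti-MEM. Next, titrated compounds with EC50 EGF were incubated 5 hours. Finally, CCF4 was added for 2.5 hours and the 460/530 nm ratio recorded.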

[2] = Stat Signaling Pathway (AID 446); settings: ME-180 (cervical carcinoma) SIE beta-lactamase reporter, IL-6 stimulated, 5 h; at 17.2 µM (top of the series) unless noted;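 also: ME-180 cervical cancer cells given 40 pM IL-6 alongside compound; SIE-controlled beta-lactamase reporter measured as 460/530 nm FRET emission ratio; % is scaled to controls: 0 for no effect and ±100 for the full control effect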
Outline: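 Compound effects on IL-6-induced STAT reporter activity were measured in ME-180 cells. After overnight culture, cells were co-treated with 40 pM IL-6 for 5 hrs before beta-lactamase substrate loading at room temperature.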

[3] = molecular target: Glucocorticoid receptor (Homo sapiens) (UniProt P04150); test: GR-GFP Redistribution (AID 450;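 active = compounds whose dose series gives a full or clear partial fitted curve of increased nuclear translocation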; also: potency is read from the fitted curve at half-maximal effect)
Glucocorticoid receptor (Homo sapiens), sequence (P04150 whole entry, looked up): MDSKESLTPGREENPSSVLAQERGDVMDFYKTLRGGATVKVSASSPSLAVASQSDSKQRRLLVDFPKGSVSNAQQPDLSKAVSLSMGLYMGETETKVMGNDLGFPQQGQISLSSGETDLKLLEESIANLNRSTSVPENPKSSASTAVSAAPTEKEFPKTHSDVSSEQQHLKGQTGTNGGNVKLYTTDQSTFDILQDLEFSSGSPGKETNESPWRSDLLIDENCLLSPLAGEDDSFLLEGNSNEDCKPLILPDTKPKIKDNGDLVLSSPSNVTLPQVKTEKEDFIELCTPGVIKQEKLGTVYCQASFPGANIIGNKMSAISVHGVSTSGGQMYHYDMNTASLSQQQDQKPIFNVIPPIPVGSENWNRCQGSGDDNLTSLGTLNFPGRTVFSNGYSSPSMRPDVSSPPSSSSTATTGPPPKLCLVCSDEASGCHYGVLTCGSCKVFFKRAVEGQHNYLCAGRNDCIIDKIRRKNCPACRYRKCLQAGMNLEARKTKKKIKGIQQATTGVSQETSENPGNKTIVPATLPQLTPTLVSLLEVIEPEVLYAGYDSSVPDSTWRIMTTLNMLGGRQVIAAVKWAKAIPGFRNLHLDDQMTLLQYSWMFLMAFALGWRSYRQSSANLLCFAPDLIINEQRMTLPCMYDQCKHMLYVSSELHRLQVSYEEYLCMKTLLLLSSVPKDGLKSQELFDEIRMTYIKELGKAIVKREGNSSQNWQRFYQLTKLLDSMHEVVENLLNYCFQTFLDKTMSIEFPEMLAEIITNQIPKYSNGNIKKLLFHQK

Cc1nc(-c2cn[nH]c2)c2cc(C)oc2n1
inactive: activity change, negative = inhibition [1] -1.95% | activity, negative = inhibition [2] -3.87% | Potency [3] > 20.6 µM

Cc1ccc2[nH]c3c(c2c1)CN(C(=O)CN1CCCc2ccccc21)CC3
inactive: activity change, negative = inhibition [1] -22.5% | activity, negative = inhibition [2] -11.3% | Potency [3] > 20.6 µM

COC(=O)c1cc(=O)n2c(-c3ccc(OC)cc3)csc2n1
inactive: activity change, negative = inhibition [1] -2.63% | activity, negative = inhibition [2] 5.85% | Potency [3] > 20.6 µM

Nc1c(C(=O)NCC2CCCO2)c2nc3ccccc3nc2n1/N=C/c1ccncc1 (configuration not stated)
inactive: activity change, negative = inhibition [1] -7.06% | activity, negative = inhibition [2] -9.64% | Potency [3] > 20.6 µM
